Experimental data as given in PubChem BioAssay (NCI).
Where “and” joins values, the source holds several entries; their conditions need not be identical. Equal entries are not always repeated. About 79,000 compounds went through this panel and 15% of them were active in at least one assay; those are over-represented in the sample as a whole. More than one record can exist for a structure, and the calls need not agree. Calls of active or inactive are those of the source. No stated cut-off is given here; in the data, active means growth inhibition above about 70%; inactive means the rest.

Experiments:
[1] = NCI Yeast Anticancer Drug Screen. Data for the rad50 strain (AID 155);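 further: 0% = growth of vehicle-only cultures of the same strain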; settings: S. cerevisiae rad50 strain growth inhibition, stronger effect = higher value
Method in brief: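 A DNA repair-deficient yeast mutant serves as the test organism; compound-induced growth inhibition is calculated against vehicle-treated cells.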

[2] = NCI Yeast Anticancer Drug Screen. Data for the mec2-1 strain (AID 157); settings: S. cerevisiae mec2-1 strain, stronger effect = higher value
Method in brief: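 Cells of the genetically defined mec2-1 yeast strain are incubated with test compound. Inhibition of growth is calculated against vehicle-treated controls.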

[3] = NCI Yeast Anticancer Drug Screen. Data for the sgs1 mgt1 strain (AID 161);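 further: 0% = growth of cultures given vehicle only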; settings: S. cerevisiae sgs1 mgt1 strain, stronger effect = higher value
Method in brief: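 Read-out: growth inhibition vs vehicle controls. Cells: mutant yeast strain deficient in DNA damage repair.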

[4] = NCI Yeast Anticancer Drug Screen. Data for the cln2 rad14 strain (AID 165);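 further: 0% = growth equal to vehicle treated cultures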; settings: S. cerevisiae cln2 rad14 strain, stronger effect = higher value
Method in brief: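 The screen exposed genetically defined yeast (cln2 rad14) to test compounds and scored growth inhibition relative to vehicle-treated controls.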

[5] = NCI Yeast Anticancer Drug Screen. Data for the bub3 strain (AID 167); settings: S. cerevisiae bub3 mutant strain, stronger effect = higher value
Method in brief: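 Inhibition values come from growth of compound-treated mutant yeast normalised to vehicle-treated controls.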

[6] = NCI Yeast Anticancer Drug Screen. Data for the mlh1 rad18 strain (AID 175); settings: S. cerevisiae mlh1 rad18 strain growth inhibition, stronger effect = higher value
Method in brief: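 Compound-treated yeast growth, normalised to vehicle controls. Strain bears defined DNA repair mutations.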

[7] = at 5.0 µM (retest, dose inferred, filed as 0.5)
[8] = at 50.0 µM (retest, dose inferred, filed as 5.0)

Structure (SMILES)	growth inhibition [1, 7]	growth inhibition [1, 8]	growth inhibition ([1]; at 50.0 µM)	growth inhibition [2, 7]	growth inhibition [2, 8]	growth inhibition ([2]; at 50.0 µM)	growth inhibition [3, 7]	growth inhibition [3, 8]	growth inhibition ([3]; at 50.0 µM)	growth inhibition [4, 7]	growth inhibition [4, 8]	growth inhibition ([4]; at 50.0 µM)	growth inhibition [5, 7]	growth inhibition [5, 8]	growth inhibition ([5]; at 50.0 µM)	growth inhibition [6, 7]	growth inhibition [6, 8]	growth inhibition ([6]; at 50.0 µM)
CCC1(O)CC(OC2CC(N(C)C)C(OC3CC4OC5CC(=O)C(C)OC5OC4C(C)O3)C(C)O2)c2c(cc3c(c2O)C(=O)c2c(O)ccc(O)c2C3=O)C1C(=O)OC (stereo not drawn)	88% (active) and 93% (active)	97% (active) and 98% (active)	89.9% (active) and 87.5% (active) and 91.9% (active)	71% (active) and 96% (active) and 95% (active)	98% (active)	90% (active) and 89.7% (active) and 92% (active)	89% (active) and 79% (active) and 93% (active)	98% (active) and 97% (active)	91% (active) and 90% (active)	73% (active) and 85% (active) and 86% (active)	96% (active) and 97% (active)	88% (active) and 87.9% (active) and 91.4% (active)	93% (active) and 92% (active)	98% (active) and 97% (active)	88.6% (active) and 87.2% (active) and 84.8% (active)	92% (active) and 96% (active) and 94% (active)	97% (active) and 96% (active) and 98% (active)	89.8% (active) and 86% (active) and 89.9% (active)
Oc1cccc[c]1[Hg][Cl]	99% (active)	99% (active)	99.5% (active)	99% (active)	100% (active)	99.7% (active)	99% (active)	99% (active)	99.5% (active)	100% (active)	99% (active)	98.6% (active)	99% (active)	99% (active)	99.5% (active)	99% (active)	99% (active)	99.5% (active)
c1cc2c(cc1NC1=NCCO1)CCCC2	14% (inactive)	8% (inactive)	-37% (inactive)	6% (inactive)	4% (inactive)	-30% (inactive)	-1% (inactive)	34% (inactive)	-6.4% (inactive)	28% (inactive)	21% (inactive)	15.8% (inactive)	-33% (inactive)	-8% (inactive)	-22.6% (inactive)	15% (inactive)	11% (inactive)	-41.1% (inactive)
CC(Br)CN1CCOCC1 (stereo not drawn)	91% (active)	97% (active)	94.2% (active)	25% (inactive)	98% (active)	96.8% (active)	58% (inactive)	94% (active)	67.7% (inactive)	14% (inactive)	66% (inactive)	12.8% (inactive)	-10% (inactive)	36% (inactive)	2.6% (inactive)	66% (inactive)	97% (active)	96.2% (active)
C=CCN1C(=O)NC(=O)/C(=C/c2c3ccccc3cc3ccccc23)C1=O	58% (inactive)	98% (active)	69.2% (inactive)	85% (active)	98% (active)	47.7% (inactive)	66% (inactive)	99% (active)	82.2% (active)	48% (inactive)	98% (active)	-22.6% (inactive)	83% (active)	96% (active)	88% (active)	79% (active)	99% (active)	85% (active)
COC(=O)C1=C(C(=O)OC)[C]([Hg][CH3])(C(C)=O)N=N1 (stereo not drawn)	99% (active)	99% (active)	99.6% (active)	99% (active)	99% (active)	99.5% (active)	99% (active)	99% (active)	99.8% (active)	99% (active)	99% (active)	99.5% (active)	99% (active)	98% (active)	99.2% (active)	99% (active)	99% (active)	99.5% (active)
COc1ccc2c3c1OC1C(=O)C4CC5(c6c(O)ccc(O)c64)C(C2)N(C)CCC315 (stereo not drawn)	-6% (inactive)	99% (active)	98.5% (active)	-2% (inactive)	92% (active)	99% (active)	-6% (inactive)	99% (active)	99.1% (active)	-14% (inactive)	98% (active)	98.1% (active)	-3% (inactive)	99% (active)	98.5% (active)	13% (inactive)	99% (active)	99% (active)
COC(=O)C(CCCN=C(N)N[N+](=O)[O-])NC(=O)c1ccc2c(c1O)C(=O)c1ccccc1C2=O (stereo not drawn)	8% (inactive)	15% (inactive)	71.6% (active)	4% (inactive)	11% (inactive)	28.7% (inactive)	6% (inactive)	18% (inactive)	68.6% (inactive)	-4% (inactive)	3% (inactive)	47.9% (inactive)	2% (inactive)	5% (inactive)	14.5% (inactive)	5% (inactive)	20% (inactive)	66.2% (inactive)
Cc1ccc(C(Cc2ccc(N3C(N)=NC(N)=NC3(C)C)cc2)C(=O)Nc2ccc(S(=O)(=O)F)cc2)cc1 (stereo not drawn)	7% (inactive)	99% (active)	99.2% (active)	45% (inactive)	99% (active)	99.6% (active)	1% (inactive)	99% (active)	99.8% (active)	7% (inactive)	99% (active)	98.8% (active)	-1% (inactive)	99% (active)	98.8% (active)	4% (inactive)	99% (active)	99.5% (active)
COC(=O)CCCCCCCCC[CH2][Hg][Cl]	99% (active)	99% (active)	95% (active)	100% (active)	99% (active)	97.5% (active)	99% (active)	99% (active)	98% (active)	99% (active)	98% (active)	97.3% (active)	99% (active)	99% (active)	98.4% (active)	100% (active)	99% (active)	98.4% (active)
CCC[As](CCC)SC1CCC2(C)C(=CCC3C4CCC(=O)C4(C)CCC32)C1 (stereo not drawn)	17% (inactive)	98% (active)	49.5% (inactive)	9% (inactive)	87% (active)	3.1% (inactive)	19% (inactive)	84% (active)	82% (active)	-3% (inactive)	89% (active)	34.8% (inactive)	0% (inactive)	77% (active)	17.4% (inactive)	11% (inactive)	97% (active)	88.5% (active)
N=C(N)SCc1ccc(Cl)c2ccccc12 (tested in a mixture with another compound)	12% (inactive) and 8% (inactive)	94% (active) and 60% (inactive)	98.8% (active) and 90% (active)	1% (inactive) and -15% (inactive)	58% (inactive) and 35% (inactive)	98.6% (active) and 89.5% (active)	-6% (inactive) and -9% (inactive)	93% (active) and 51% (inactive)	98.5% (active) and 92.5% (active)	-40% (inactive) and -1% (inactive)	94% (active) and 38% (inactive)	94.8% (active) and 57% (inactive)	-21% (inactive) and -5% (inactive)	72% (active) and 66% (inactive)	98.2% (active) and 92.8% (active)	2% (inactive) and -3% (inactive)	91% (active) and 88% (active)	98.7% (active) and 96% (active)
O=[N+]([O-])c1ccc2c[n+]3ccccc3cc2c1	21% (inactive)	84% (active)	80.3% (active)	4% (inactive)	50% (inactive)	5.3% (inactive)	2% (inactive)	56% (inactive)	36.2% (inactive)	1% (inactive)	43% (inactive)	-17.4% (inactive)	-5% (inactive)	56% (inactive)	3.8% (inactive)	12% (inactive)	86% (active)	62% (inactive)
CC[n+]1c(-c2ccccc2)c2cc(N)ccc2c2ccc(N)cc21	39% (inactive) and 29% (inactive)	91% (active) and 92% (active)	81.6% (active) and 83.3% (active)	7% (inactive) and -18% (inactive)	45% (inactive) and 13% (inactive)	3.7% (inactive) and 3.85% (inactive)	-4% (inactive) and -13% (inactive)	16% (inactive) and 27% (inactive)	23.3% (inactive) and 32.1% (inactive)	2% (inactive) and -6% (inactive)	27% (inactive) and 40% (inactive)	11.8% (inactive) and 34.9% (inactive)	-7% (inactive) and -2% (inactive)	27% (inactive) and 24% (inactive)	52.9% (inactive) and 5.2% (inactive)	-17% (inactive) and -4% (inactive)	25% (inactive) and 20% (inactive)	20.2% (inactive) and 34.6% (inactive)
NP(N)(=O)Nc1ccccc1	-1% (inactive)	-2% (inactive)	7.75% (inactive)	2% (inactive)	-2% (inactive)	-22.4% (inactive)	-1% (inactive)	-1% (inactive)	-23.9% (inactive)	0% (inactive)	-2% (inactive)	66.7% (inactive)	2% (inactive)	-6% (inactive)	-8% (inactive)	-2% (inactive)	0% (inactive)	3.6% (inactive)
CCCCN(CC)CC(C(C)=O)c1c(O)c2ccccc2oc1=O (stereo not drawn)	8% (inactive)	22% (inactive)	66.8% (inactive)	4% (inactive)	28% (inactive)	48.2% (inactive)	0% (inactive)	65% (inactive)	60.5% (inactive)	15% (inactive)	59% (inactive)	45.2% (inactive)	21% (inactive)	73% (active)	59% (inactive)	-13% (inactive)	34% (inactive)	42.9% (inactive)
